Consider 13 compounds from PubChem BioAssay (NCATS).

Records with an inconclusive call do not appear. Activity calls are given as the source filed them. Unless noted, calls follow the shape of the dose curve; as a rule, active = well fitted curve in the direction sought with a large enough effect; inconclusive = small, poorly fitted or top-dose-only effect, or another doubt; inactive = no such curve, though single readings can be large; an effect the other way counts as inactive or inconclusive.

Assay [1] has as its target Flap endonuclease 1 (Homo sapiens) (UniProt P39748). The assay is described as follows: qHTS Validation Assay for the Inhibitors of Human Flap endonuclease 1 (FEN1) (AID 488816). Also: % is scaled to controls: 0 for no effect and ±100 for the full control effect. The method in brief:
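Steps: add FEN1 (10 nM reagent) or buffer only; pin compounds; hold 15 min at room temperature; start with substrate, 50 nM final; read at 0 and 15 min; correct, normalize and fit a four-parameter Hill curve.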
In general terms: qHTS replaces the single test concentration by a dilution series.

In assay [2] the target is M-phase phosphoprotein 8 (Homo sapiens) (UniProt Q99549). In words: qHTS Validation Assay for Inhibitors for MPP8 Chromodomain Interactions with Methylated Histone Tails (AID 488949). Also: nearly all actives have a fitted effect of over 55% in size. Also: potency is read from the fitted curve at half-maximal effect. An outline of the steps:
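50 nM MPP8 + 50 nM b-H3K9me3 peptide, PBS pH 7.4/0.01% Tween-20, 30 min RT; + cpd 30 min RT; + AlphaScreen donor/Ni-chelate acceptor beads 10 ug/mL final, 30 min dark; luminescence read.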

The target in assay [3] is Chromobox protein homolog 1 (Homo sapiens) (UniProt P83916). In words: qHTS Validation Assay for Inhibitors of HP1-beta Chromodomain Interactions with Methylated Histone Tails (AID 488953). Also: nearly all actives have a fitted effect of over 50% in size. Also: potency is read from the fitted curve at half-maximal effect. An outline of the steps: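 AlphaScreen proximity signal from streptavidin donor and nickel chelate acceptor beads (final 10 ug/mL) after 30 min dark incubation. Compounds had 30 min at room temperature with preformed complex of 50 nM HP1-beta and 50 nM b-H3(1-18)K9me3 in PBS pH 7.4 with 0.01% Tween-20.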

Assay [4] concerns the target Methanococcus maripaludis chaperonin (MmCpn) (UniProt Q6LX38). In words: High-Throughput Screening for Modulators of Cytosolic Chaperonin Activity: MmCpn Primary Screen (AID 488978).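 Also: 50 nM MmCpn enzyme hydrolysing 30 µM ATP at 37 °C; 0% is about no effect.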 The method in brief:
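Steps: chaperonin 50 nM final; add compound, 5 min RT; start with ATP, 30 uM final; hold 10 min at 37C; add ADP Transcreener HTRF reagent, 5 min; read ex 320, em 590 and 665 nm.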

The target of assay [5] is D(1A) dopamine receptor (Homo sapiens) (UniProt P21728). In words: HTS Assay for Allosteric Agonists of the Human D1 Dopamine Receptor: Primary Screen for Agonists (AID 488981). Also: 0% is about no effect. An outline of the steps:
(§1)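 Tetracycline-induced HEK293 T-REx cells force-coupled to calcium signalling were incubated overnight at 30 C and dye-loaded at room temperature. Calcium flux over 180 s after compound addition flagged agonists; a further 180 s read after EC20 dopamine flagged potentiators.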

For assay [6] the target is unchanged. In words: HTS Assay for Allosteric Agonists of the Human D1 Dopamine Receptor: Primary Screen for Potentiators (AID 488982). Also: potency is read from the fitted curve at half-maximal effect. An outline of the steps: as §1
For assay [7] the target is unchanged. The assay is described as follows: HTS Assay for Allosteric Agonists of the Human D1 Dopamine Receptor: Primary Screen for Antagonists (AID 488983).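 Also: calcium flux response to an EC80 dopamine challenge measured with no-wash dye; % is scaled to controls: 0 for no effect and ±100 for the full control effect; nearly all actives have a fitted effect of over 65% in size.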 An outline of the steps: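 Calcium-flux read-out in inducible HEK293 T-REx cells expressing D1, dye-loaded 30–90 min at room temperature. Kinetic reads: 180 s after compound (agonist phase), then 180 s after an EC80 dopamine challenge.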

Assay [8] in a line: Validation screen for small molecules that induce genotoxicity in human embryonic kidney (HEK293T) cells expressing luciferase-tagged ELG1 (AID 493106). Also: 0% is about no effect. The method in brief:
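ELG1-luciferase reporter readout (ONE-Glo, 30 min, room temperature) after 16 hr compound treatment at 37 °C of HEK293T cells at 2,000 per well. Rising luminescence flags genotoxic stress.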

For assay [9], the target named is Transient receptor potential cation channel subfamily V member 1 (Homo sapiens) (UniProt Q8NER1). The assay is described as follows: HTS Assay for Compounds that Act as Enhancers of the Vanilloid Receptor 1 (AID 488979). Also: 0% is about no effect. The method in brief: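 TRPV1-expressing cells loaded with Fluo-8 calcium dye; compounds added and calcium influx read kinetically for 3 min (agonist phase), then capsaicin at EC20 added and read 2 min more for enhancement. Fluorescence ex 480/em 520 nm.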

Assay [10] has as its target Thyrotropin receptor (Homo sapiens) (UniProt P16473). The assay is described as follows: qHTS Assay for Antagonists of the Thyroid Stimulating Hormone Receptor (AID 488980). Also: series mostly up to about 58 µM; 0% is about no effect. An outline of the steps: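 Readout is cAMP by HTRF competition between cellular cAMP and cAMP-d2 for a cryptate-labelled antibody. Antagonism was assessed in TSHR-transfected HEK293 cells stimulated with 4 nM TSH (EC80, final) in the presence of RO 20-1724.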

The target of assay [11] is Tyrosyl-DNA phosphodiesterase 1 (Homo sapiens) (UniProt Q9NUW8). The assay is described as follows: Confirmation Assay for Inhibitors of Tyrosyl-DNA Phosphodiesterase (TDP1) (AID 489007). Also: potency is read from the fitted curve at half-maximal effect; nearly all actives have a fitted effect of over 40% in size. To be noted: recombinant human TDP1 enzymatic activity, dose-response. An outline of the steps:
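AlphaScreen assay of tyrosine-FITC cleavage from a biotinylated DNA substrate (15 nM) by E. coli-expressed human Tdp1 (1 nM). Sequence: compound preincubation 15 min, reaction 5 min, bead detection 10 min, all at room temperature. No-enzyme wells give maximum signal.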

The target in assay [12] is Thyrotropin-releasing hormone receptor (Homo sapiens) (UniProt P34981). The assay is described as follows: qHTS for Small Molecule Agonists and Allosteric Enhancers of Human TRH Receptor: Validation Screen for Agonists (AID 493127;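 active = calcium activation more than 3 SD above the typical response in the agonist read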;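 also: intracellular calcium rise by fluo-8 fluorescence before TRH EC20 addition; 0% is about no effect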). Conditions: TRH receptor agonist cell assay; at 2 µM; stronger effect = higher value. An outline of the steps: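 Compound-evoked intracellular calcium release in fluo-8-loaded TRHR cells, read kinetically on FDSS (Ex 480/Em 530, 1 s/cycle) after 23 nL pintool transfer. Agonist phase preceded 10 nM TRH EC20 addition.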

Assay [13] in a line: Validation screen for small molecules that induce DNA re-replication in SW480 colon adenocarcinoma cells (AID 504364). Also: 0% is about no effect. An outline of the steps:
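Image-based DNA content read-out: Hoechst stain 40 min, total nuclear fluorescence intensity (ex 405 nm, em 500-530 nm) after 48 h compound exposure of 250 SW480 cells/well at 37 C, 5% CO2, versus DMSO vehicle.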

Assay [14] has as its target ATPase family AAA domain-containing protein 5 (Homo sapiens) (UniProt Q96QE3). The assay is described as follows: Validation screen for small molecules that inhibit ELG1-dependent DNA repair in human embryonic kidney (HEK293T) cells expressing luciferase-tagged ELG1 (AID 493107).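 Also: series mostly up to about 46 µM; % is scaled to controls: 0 for no effect and ±100 for the full control effect; inhibitors lower the ELG1-luciferase luminescence signal; nearly all actives have a fitted effect of over 70% in size.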 The method in brief: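 Luciferase read-out, ONE-Glo, 30 min at room temperature, follows 16 h co-exposure at 37 C of compound and the DNA-damaging agent 5-fluorouridine. Cells: HEK293T with ELG1-luciferase fusion, 2,000 per well, DMSO as vehicle.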

A short description of assay [15]: Nrf2 qHTS screen for inhibitors: Validation (AID 493153; active = well fitted inhibition curve with a large enough effect in the main read-out, with a control signal flat, not every such curve was filed as active). To be noted: Potency: luciferase luminescence; viability change: measured here: cytotoxicity max response. The method in brief:
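Concentration-response on A549 ARE_Fluc reporter cells exposed 18-24 h at 37 C, 5% CO2. Cytotoxicity read first by CellTiter-Fluor fluorescence (Ex 405/Em 525), then Nrf2 inhibition by BugLite luminescence after 15 min.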

Assay [16] can be described thus: qHTS for Inhibitors of Cell Surface uPA Generation: Validation Assay (AID 493164).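 Also: RAW 264.7 macrophage cells exposed to compound for 18 h; 0% is about no effect.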 The method in brief: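 ATP-Lite luminescence read-out: ATP remains high when uPA activity-dependent LF translocation into the cytoplasm is blocked. RAW 264.7 cells, 18 h compound exposure at 37 C; 7-point titration, 2.45 nM to 38.3 uM final.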
Assay [17] addresses Thioredoxin reductase 1, cytoplasmic (Rattus norvegicus) (UniProt O89049). In words: qHTS Assay for Inhibitors of Mammalian Selenoprotein Thioredoxin Reductase 1 (TrxR1) (AID 488773).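 Also: drop in NADPH fluorescence over an 8 min run after selenite addition; series mostly up to about 57 µM; % is scaled to controls: 0 for no effect and ±100 for the full control effect; nearly all actives have a fitted effect of over 40% in size.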 To be noted: Potency: inhibition. An outline of the steps:
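Inhibition is scored from the loss of NADPH fluorescence between first and last reads of an 8-min kinetic run. Selenite (400 uM) was the substrate, added after 15 min compound preincubation at room temperature.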

The target in assay [18] is Galactokinase (Homo sapiens) (UniProt P51570). In words: qHTS Validation Assay for Inhibitors of Human Galactokinase (GALK) (AID 493189). Also: 0% is about no effect. The method in brief:
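5 nM GALK / 100 uM galactose / 35 uM ATP, 20 mM HEPES pH8.0, 5 mM MgCl2, 60 mM NaCl, 1 mM DTT, 0.01% BSA (final). RT 1 h; Kinase-Glo Plus luminescence.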

Assay [19] deals with ATP-dependent 6-phosphofructokinase (Trypanosoma brucei brucei) (UniProt O15648). In words: qHTS Assay to Find Inhibitors of T. brucei phosphofructokinase: hit validation (AID 492961).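 Also: luminescence reports ADP formed as PFK phosphorylates fructose-6-phosphate with ATP; series mostly up to about 51 µM; % is scaled to controls: 0 for no effect and ±100 for the full control effect.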 The method in brief: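 Reaction: 0.1 M triethanolamine pH 8.0, 5 mM MgCl2, F6P 0.5 mM, ATP 0.1 mM, PFK 1.25 nM, 45 min RT. Read-out: ADP-Glo luminescence. Analysis: concentration-response fits, classed by r2 and efficacy.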
Sequence of ATP-dependent 6-phosphofructokinase (Trypanosoma brucei brucei) (O15648 whole entry, looked up): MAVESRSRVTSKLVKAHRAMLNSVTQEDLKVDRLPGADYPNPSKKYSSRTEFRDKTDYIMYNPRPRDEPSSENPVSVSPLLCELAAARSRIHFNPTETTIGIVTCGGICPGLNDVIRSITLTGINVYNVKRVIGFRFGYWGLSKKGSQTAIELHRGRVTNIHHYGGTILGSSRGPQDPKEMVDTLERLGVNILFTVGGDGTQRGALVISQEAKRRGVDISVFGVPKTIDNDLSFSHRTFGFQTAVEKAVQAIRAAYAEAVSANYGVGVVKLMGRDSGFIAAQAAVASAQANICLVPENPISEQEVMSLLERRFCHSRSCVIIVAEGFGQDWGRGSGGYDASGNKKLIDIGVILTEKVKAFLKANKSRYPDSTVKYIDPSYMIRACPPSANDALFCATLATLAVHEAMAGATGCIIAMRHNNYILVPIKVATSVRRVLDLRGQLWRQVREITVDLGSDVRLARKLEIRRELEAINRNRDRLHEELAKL

Sequence of Chromobox protein homolog 1 (Homo sapiens) (P83916 whole entry, looked up): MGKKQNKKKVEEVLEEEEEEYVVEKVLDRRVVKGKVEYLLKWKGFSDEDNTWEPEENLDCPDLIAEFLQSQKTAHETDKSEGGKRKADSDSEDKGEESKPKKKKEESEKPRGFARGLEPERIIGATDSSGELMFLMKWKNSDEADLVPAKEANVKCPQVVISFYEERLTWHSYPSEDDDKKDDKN
Sequence of Thyrotropin-releasing hormone receptor (Homo sapiens) (P34981 whole entry, looked up): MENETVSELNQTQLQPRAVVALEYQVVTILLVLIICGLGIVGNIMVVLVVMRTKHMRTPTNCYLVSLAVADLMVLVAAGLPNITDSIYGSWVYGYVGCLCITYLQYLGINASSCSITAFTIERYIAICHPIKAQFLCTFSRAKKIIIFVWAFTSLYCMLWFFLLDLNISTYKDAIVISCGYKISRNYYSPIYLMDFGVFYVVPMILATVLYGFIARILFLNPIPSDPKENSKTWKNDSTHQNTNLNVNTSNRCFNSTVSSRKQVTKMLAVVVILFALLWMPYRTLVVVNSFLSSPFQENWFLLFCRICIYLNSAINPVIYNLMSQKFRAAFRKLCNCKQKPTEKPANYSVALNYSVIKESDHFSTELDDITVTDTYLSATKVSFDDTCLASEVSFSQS
Sequence of Methanococcus maripaludis chaperonin (MmCpn) (Q6LX38 1-543): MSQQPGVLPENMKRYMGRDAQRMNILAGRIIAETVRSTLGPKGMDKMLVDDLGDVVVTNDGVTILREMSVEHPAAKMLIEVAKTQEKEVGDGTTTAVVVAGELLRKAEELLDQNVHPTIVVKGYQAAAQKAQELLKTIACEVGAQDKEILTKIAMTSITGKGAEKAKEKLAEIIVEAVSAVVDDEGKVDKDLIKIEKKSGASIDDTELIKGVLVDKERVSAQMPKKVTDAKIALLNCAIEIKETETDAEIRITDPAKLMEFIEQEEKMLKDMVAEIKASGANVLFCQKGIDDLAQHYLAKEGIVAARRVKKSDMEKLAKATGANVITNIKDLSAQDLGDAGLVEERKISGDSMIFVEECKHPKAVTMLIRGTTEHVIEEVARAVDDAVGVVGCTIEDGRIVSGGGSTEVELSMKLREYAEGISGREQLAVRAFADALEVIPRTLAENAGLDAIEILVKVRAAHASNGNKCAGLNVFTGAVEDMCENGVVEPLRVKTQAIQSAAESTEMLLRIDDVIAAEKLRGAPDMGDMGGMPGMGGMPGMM
Sequence of Galactokinase (Homo sapiens) (P51570 whole entry, looked up): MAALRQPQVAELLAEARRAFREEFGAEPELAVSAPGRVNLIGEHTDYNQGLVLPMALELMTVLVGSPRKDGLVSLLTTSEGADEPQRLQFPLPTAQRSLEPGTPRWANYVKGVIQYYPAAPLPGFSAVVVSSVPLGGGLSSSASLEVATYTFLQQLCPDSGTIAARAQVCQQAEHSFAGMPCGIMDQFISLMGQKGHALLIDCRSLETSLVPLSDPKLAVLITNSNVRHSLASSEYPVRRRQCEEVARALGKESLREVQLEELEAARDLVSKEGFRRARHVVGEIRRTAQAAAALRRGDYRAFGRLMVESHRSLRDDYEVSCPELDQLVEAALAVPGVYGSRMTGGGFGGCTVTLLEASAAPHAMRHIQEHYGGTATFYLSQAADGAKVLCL
Sequence of Thyrotropin receptor (Homo sapiens) (P16473 whole entry, looked up): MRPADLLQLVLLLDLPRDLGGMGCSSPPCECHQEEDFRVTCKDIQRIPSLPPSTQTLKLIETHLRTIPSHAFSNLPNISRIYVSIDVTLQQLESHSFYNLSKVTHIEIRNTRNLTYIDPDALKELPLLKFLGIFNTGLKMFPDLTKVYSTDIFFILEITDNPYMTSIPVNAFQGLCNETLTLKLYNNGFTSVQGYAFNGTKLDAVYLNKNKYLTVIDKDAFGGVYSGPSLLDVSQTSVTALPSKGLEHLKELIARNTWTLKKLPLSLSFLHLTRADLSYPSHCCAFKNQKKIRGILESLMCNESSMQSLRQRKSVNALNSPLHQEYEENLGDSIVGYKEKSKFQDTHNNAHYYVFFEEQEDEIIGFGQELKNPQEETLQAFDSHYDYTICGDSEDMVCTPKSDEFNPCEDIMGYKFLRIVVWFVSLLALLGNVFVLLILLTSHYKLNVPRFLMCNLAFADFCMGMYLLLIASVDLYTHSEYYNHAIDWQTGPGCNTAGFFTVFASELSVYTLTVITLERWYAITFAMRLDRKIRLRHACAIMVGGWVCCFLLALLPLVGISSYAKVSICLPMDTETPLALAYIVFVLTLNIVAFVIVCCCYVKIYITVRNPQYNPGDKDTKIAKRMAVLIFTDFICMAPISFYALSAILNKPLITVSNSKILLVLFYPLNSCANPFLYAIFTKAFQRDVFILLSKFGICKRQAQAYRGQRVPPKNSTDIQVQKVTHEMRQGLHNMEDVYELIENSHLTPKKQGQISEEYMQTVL
Sequence of Transient receptor potential cation channel subfamily V member 1 (Homo sapiens) (Q8NER1 whole entry, looked up): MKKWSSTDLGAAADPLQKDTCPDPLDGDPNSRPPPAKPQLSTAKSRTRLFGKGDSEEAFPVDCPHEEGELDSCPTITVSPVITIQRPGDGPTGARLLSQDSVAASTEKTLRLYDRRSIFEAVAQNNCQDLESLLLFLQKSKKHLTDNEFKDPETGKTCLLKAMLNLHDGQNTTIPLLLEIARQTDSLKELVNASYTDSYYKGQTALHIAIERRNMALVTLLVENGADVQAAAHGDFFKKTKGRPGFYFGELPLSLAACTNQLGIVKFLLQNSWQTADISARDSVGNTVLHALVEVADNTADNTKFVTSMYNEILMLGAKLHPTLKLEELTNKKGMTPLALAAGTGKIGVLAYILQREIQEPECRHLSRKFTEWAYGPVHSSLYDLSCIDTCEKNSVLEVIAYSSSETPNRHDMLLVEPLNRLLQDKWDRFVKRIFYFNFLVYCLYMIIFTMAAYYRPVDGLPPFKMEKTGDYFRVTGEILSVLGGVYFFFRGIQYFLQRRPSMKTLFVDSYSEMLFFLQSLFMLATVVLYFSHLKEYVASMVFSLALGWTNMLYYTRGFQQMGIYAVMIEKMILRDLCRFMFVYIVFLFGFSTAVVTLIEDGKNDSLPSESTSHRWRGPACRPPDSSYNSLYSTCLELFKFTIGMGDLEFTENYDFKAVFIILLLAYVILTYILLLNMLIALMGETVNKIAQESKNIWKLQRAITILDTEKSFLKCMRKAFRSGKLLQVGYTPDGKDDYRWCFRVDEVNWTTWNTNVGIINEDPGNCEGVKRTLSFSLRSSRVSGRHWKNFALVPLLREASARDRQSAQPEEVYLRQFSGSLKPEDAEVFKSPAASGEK
Sequence of M-phase phosphoprotein 8 (Homo sapiens) (Q99549 whole entry, looked up): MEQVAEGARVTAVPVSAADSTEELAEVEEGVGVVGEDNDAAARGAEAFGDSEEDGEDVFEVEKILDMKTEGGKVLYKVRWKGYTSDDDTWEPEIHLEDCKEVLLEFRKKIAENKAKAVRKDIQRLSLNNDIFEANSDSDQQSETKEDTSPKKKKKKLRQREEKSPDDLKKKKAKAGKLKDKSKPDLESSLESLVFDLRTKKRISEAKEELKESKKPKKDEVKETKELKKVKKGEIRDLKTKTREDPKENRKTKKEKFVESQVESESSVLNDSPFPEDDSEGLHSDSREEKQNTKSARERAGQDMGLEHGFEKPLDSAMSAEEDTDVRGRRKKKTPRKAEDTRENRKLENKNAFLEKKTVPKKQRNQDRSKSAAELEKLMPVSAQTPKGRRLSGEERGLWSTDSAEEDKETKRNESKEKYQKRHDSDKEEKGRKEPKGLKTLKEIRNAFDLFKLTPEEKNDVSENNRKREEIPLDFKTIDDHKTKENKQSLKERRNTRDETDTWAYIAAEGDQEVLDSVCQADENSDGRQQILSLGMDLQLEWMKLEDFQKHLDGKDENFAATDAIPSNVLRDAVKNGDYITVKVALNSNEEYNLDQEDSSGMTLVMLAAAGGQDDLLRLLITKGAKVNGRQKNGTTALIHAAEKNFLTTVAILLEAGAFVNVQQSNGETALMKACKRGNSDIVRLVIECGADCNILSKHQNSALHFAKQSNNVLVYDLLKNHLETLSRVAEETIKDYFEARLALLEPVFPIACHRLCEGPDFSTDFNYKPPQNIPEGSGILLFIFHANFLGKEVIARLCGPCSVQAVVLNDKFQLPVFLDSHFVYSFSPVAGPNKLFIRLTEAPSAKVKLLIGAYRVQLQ
Sequence of Flap endonuclease 1 (Homo sapiens) (P39748 whole entry, looked up): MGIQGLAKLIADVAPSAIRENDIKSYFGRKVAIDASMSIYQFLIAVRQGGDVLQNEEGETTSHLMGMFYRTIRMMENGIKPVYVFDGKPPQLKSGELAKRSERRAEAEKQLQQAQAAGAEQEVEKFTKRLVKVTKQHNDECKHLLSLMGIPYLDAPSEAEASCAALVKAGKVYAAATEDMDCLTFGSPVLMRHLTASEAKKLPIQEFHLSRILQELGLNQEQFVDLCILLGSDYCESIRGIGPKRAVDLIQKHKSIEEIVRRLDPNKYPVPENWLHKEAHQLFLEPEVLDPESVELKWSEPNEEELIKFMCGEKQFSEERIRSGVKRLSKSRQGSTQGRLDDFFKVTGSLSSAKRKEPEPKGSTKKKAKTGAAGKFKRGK

Take `CC[C@@H](C)[C@H]1O[C@]2(CC[C@H]1C)C[C@@H]1C[C@@H](CC=C(C)[C@@H](O[C@H]3C[C@H](OC)[C@@H](O[C@H]4C[C@H](OC)[C@@H](O)[C@H](C)O4)[C@H](C)O3)[C@@H](C)C=CC=C3CO[C@@H]4[C@H](O)C(C)=C[C@@H](C(=O)O1)[C@]34O)O2`: the Potency result in assay [1], in assay [2], in assay [3], in [5], in [7] and in [8] was “inactive” each time. In assay [4], the result was inactive. For the same compound, in assay [6], the Potency was 2.06 µM (active).

Take `CO/N=C(\C(=O)N[C@@H]1C(=O)N2C(C(=O)O)=C(COC(C)=O)CS[C@H]12)c1csc(N)n1` (stereo in doubt): the Potency was 56.2 µM (active) in [2] and 7.94 µM (active) in assay [11]. In addition, the outcome in assay [9] and in [10] was inactive. Also, in assay [12], the activation was 0.688% (inactive). For the same compound, the Potency entry in assay [13] is “inactive”.

As to `CC1(C)CCC=[N+]1[O-]`, the Potency entry in assay [1], in assay [2], in assay [3], in [5], in assay [6] and in assay [7] was “inactive” in each case. Besides, the Potency result in [8], in [14], in [15] and in assay [13] was “inactive” throughout. Further, the outcome in assay [4], in assay [9], in assay [10] and in assay [16] was inactive. The activation in assay [12] was 1.19% (inactive). Also, the viability change in [15] is -0.162%.

With `CCN1/C(=C/C(C)=O)Sc2ccc(OC)cc21`, the Potency entry in assay [17], in [2], in assay [5], in [6], in [7] and in assay [8] was “inactive” throughout. Moreover, the Potency result in [15], in assay [18] and in assay [13] was “inactive” throughout. The outcome in assay [4], in [9], in assay [10] and in assay [16] was inactive. Moreover, the activation in assay [12] was -4.31% (inactive). Also, the viability change in [15] is -5.53%.

As to `CN1[C@@H](CC(=O)c2ccccc2)CCC[C@H]1C[C@H](O)c1ccccc1`, the Potency result in [17], in [3], in assay [5], in assay [6], in assay [7] and in assay [8] was “inactive” in each case. In addition, the Potency result in [14], in [15], in assay [18] and in [13] was “inactive” throughout. In addition, the call in [4], in assay [9], in assay [10], in [19] and in assay [16] was inactive. For the same compound, in [12], the activation is 0.5% (inactive). Moreover, the viability change in assay [15] is -11%.

As for `NC(=S)c1ccc[n+]([C@@H]2O[C@@H](COP(=O)([O-])OP(=O)(O)OC[C@H]3O[C@@H](n4cnc5c(N)ncnc54)[C@H](OP(=O)(O)O)[C@@H]3O)C(O)C2O)c1` (stereo partly drawn), the Potency entry in assay [1], in assay [2], in [5], in assay [6], in [7] and in assay [8] was “inactive” in each case. Besides, the Potency entry in assay [14] and in [15] was “inactive” throughout. Besides, the Potency in [3] is 89.1 µM (active). Further, in assay [15], the viability change was -6.67%. The compound was classed as inactive in assay [16].

For `CN(C)CCCO[C@@H]1[C@H]2OC(C)(C)O[C@H]2O[C@@H]1[C@H](O)CO`, the Potency entry in [17], in assay [1], in assay [2], in assay [5], in assay [6] and in assay [7] was “inactive” in each case. Moreover, the Potency result in assay [8] and in assay [14] was “inactive” in each case.

Regarding `O=C(O)[C@H](O)[C@@H](O)[C@H](O)[C@H](O)CO`, the result in [19] was inactive.

For `CCOC(=O)c1ccccc1O`, the outcome in [19] was inactive.

As to `CC[C@@H](C)[C@H]1O[C@]2(CC[C@@H]1C)C[C@@H]1C[C@@H](C/C=C(\C)[C@@H](O[C@H]3C[C@H](OC)[C@@H](O[C@H]4C[C@H](OC)[C@@H](O)[C@H](C)O4)[C@H](C)O3)[C@@H](C)/C=C/C=C3\CO[C@@H]4[C@H](O)C(C)=C[C@@H](C(=O)O1)[C@]34O)O2`, in assay [10], the call was inactive. For the same compound, the Potency entry in assay [18] is “inactive”.

For the compound `CC(C)NCC(O)COc1cccc2ccccc12` (stereo not drawn), the Potency entry in assay [17], in assay [2], in [3], in assay [7], in [8] and in [14] was “inactive” each time. Also, the Potency entry in [15] and in assay [13] was “inactive” each time. Moreover, the outcome in assay [4] was inactive. In [12], the activation is 2.25% (inactive). For the same compound, in assay [15], the viability change stood at 6.42%.

Regarding `Nc1c(CC(=O)O)cccc1C(=O)c1ccc(Br)cc1`, the outcome in assay [19] was inactive.

With `N.N.N.N.N.N.N.N.N.N.N.N.N.N.O.O.[Ru+4].[Ru+5].[Ru+5]`, the values for the Potency in [2] and in [3] were 8.44 µM (active) and 4.47 µM (active), respectively. Moreover, the Potency result in assay [5], in assay [7] and in assay [8] was “inactive” throughout. The compound was called inactive in assay [16].
